Assay results taken from PubChem BioAssay.
Active and inactive are the calls of the source.

Columns and labels:
[1] = system: XIP peptide (Xip251-270) binding; assay: small-molecule binders of XIP peptide, primary screen, biochemical, small-molecule microarray, fluorescence 635/667 nm, 0.1 µg/mL protein (AID 1182); details: fluorescent protein binding, 635 nm, higher = more signal, called active from +8 up or from −8 down
[2] = system: XIP peptide (Xip251-270); assay: small-molecule binders of XIP peptide, primary screen, biochemical, small-molecule microarray, fluorescence 635/667 nm, 0.5 µg/mL protein (AID 1183); details: small-molecule microarray binding, fluorescence 635 nm; higher = more signal
[3] = Plasmodium falciparum growth inhibition, primary screen, strain 3D7, DAPI fluorescence, 100 nL (AID 1184);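 further: parasites grown inside human red blood cells in medium with human serum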; details: P. falciparum 3D7 growth, 3 d, higher = more signal
[4] = target: Homeobox protein Hox-A13 (Mus musculus) (UniProt Q62424); assay: inhibitors of HoxA13-DNA binding, primary screen, biochemical, fluorescence polarization, labeled oligonucleotide (AID 1185); details: 15 min, higher = more signal, called active from +8 up or from −8 down
Chain of Homeobox protein Hox-A13 (Mus musculus) (Q62424 whole entry, looked up): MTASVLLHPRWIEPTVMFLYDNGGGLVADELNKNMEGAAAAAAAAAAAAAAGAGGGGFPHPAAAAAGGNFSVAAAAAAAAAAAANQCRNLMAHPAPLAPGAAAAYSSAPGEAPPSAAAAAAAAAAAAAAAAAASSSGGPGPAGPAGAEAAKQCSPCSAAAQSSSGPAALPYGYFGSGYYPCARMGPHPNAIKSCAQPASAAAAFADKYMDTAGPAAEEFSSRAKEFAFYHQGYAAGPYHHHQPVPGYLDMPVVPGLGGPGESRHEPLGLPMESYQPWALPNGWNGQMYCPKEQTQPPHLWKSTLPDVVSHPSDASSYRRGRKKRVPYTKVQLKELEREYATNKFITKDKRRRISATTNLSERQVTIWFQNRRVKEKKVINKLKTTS

| SMILES | composite z-score [1] | composite z-score [2] | z-score [3] | z-score [4] |
| --- | --- | --- | --- | --- |
| COc1cccc([C@H]2Oc3ccc(OC)cc3C(=NOC[C@@H](C)[C@H](OCc3ccccc3)C(C)C)[C@@H]2O)c1 | 0.305 (inactive) | -0.724 | -0.157 | -0.308 (inactive) |
| CC(CCN1CCCCc2nc(C)c(C)cc21)=NOC[C@@H](O)COCc1ccco1 | 2.22 (inactive) | 0.863 | -0.246 | -4.37 (inactive) |
| COc1ccc(O[C@H]2C=C[C@@H](c3ccccc3)O[C@@H]2CON=CC[C@@H]2C=C[C@H](OC(C)=O)[C@@H](COC(C)=O)O2)cc1 | 0.21 (inactive) | -0.104 | -0.483 | -4.06 (inactive) |
| CCO[C@H](c1cc(OC)cc([N+](=O)[O-])c1OC)[C@H](C)C=CCC(=O)OC | -0.128 (inactive) | 0.325 | -0.0866 | -0.64 (inactive) |
| O=c1n(Cc2cc3c(cc2Cl)OCO3)c(=O)n2n1CC[C@@H]1C(=NOCc3ccccc3)[C@H]3O[C@H]3[C@@H](O)[C@@H]12 | 0.0872 (inactive) | -0.0262 | 0.0783 | 0.962 (inactive) |
| C=CC[C@@H]1C=C[C@H](ON=C2[C@H]3CCn4c(=O)n(-c5ccccc5)c(=O)n4[C@H]3[C@H](O)[C@@H]3O[C@H]23)[C@@H](CO)O1 | 0.372 (inactive) | 0.287 | -0.605 | -2.05 (inactive) |
| CCOC(=O)[C@H](CC(C)C)NC(=O)CCC1CC(OC(=O)NCCc2ccc(F)cc2)CC2(CCCC(COC(=O)NCCOc3ccccc3)O2)O1 (stereo not given in full) | 0.679 (inactive) | 0.31 | -2.02 | -6.97 (inactive) |
| CCN1C(=O)[C@H]2[C@H]3[C@H](O)[C@H](O)CC(=O)[C@H]3CC[C@H]2C1=O | 0.809 (inactive) | 0.453 | 1.05 | 0.0412 (inactive) |
| CCOC(=O)[C@H](CC(C)C)NC(=O)CCC1CC(OC(=O)NCc2ccc3c(c2)OCO3)CC2(CCCC(COC(=O)NCC3CCCCC3)O2)O1 (stereo not given in full) | 0.269 (inactive) | 0.0826 | -1.77 | -6.18 (inactive) |
| CC[C@@H](c1ccccc1)n1c(=O)n2n(c1=O)[C@H]1[C@H](O)[C@@H]3O[C@@H]3C(=NOC[C@@H](O)COCc3ccco3)[C@H]1CC2 | -0.0593 (inactive) | -0.268 | -0.949 | -3.57 (inactive) |
| CO[C@H]1COC(=O)CC=C[C@@H](C)[C@H](OC)COC(=O)CCC[C@@H]1C | -0.283 (inactive) | -0.15 | 0.0095 | -0.51 (inactive) |
| COC(=O)[C@@H]1CC[C@H](C)[C@@H](c2ccc(C)cc2)N1C(=O)c1ccc(C=NOC[C@@H](C)[C@H](OCc2ccccc2)C(C)C)cc1 | 0.0611 (inactive) | 0.489 | -1.87 | -4.87 (inactive) |
| O=C1[C@H]2[C@H]3[C@H](O)[C@H](O)CC(=NOC[C@@H](O)COCc4ccco4)[C@H]3CC[C@H]2C(=O)N1Cc1ccccc1 | -0.227 (inactive) | 0.252 | 0.254 | -2.38 (inactive) |
| CCCNC(=O)OC[C@H]1O[C@H](CCON=C(C)C)C=C[C@@H]1Oc1ccc(OC)cc1 | 0.771 (inactive) | 0.219 | 1.07 | 0.928 (inactive) |
| C=CC[C@@H]1C=C[C@H](ON=C(C)CCN2CCc3nc(-c4ccccc4)c(-c4ccccc4)cc3C2)[C@@H](CO)O1 | 0.957 (inactive) | 0.58 | -0.0674 | -5.72 (inactive) |
| O=c1n(Cc2cc3c(cc2Cl)OCO3)c(=O)n2n1CC[C@@H]1C(=NOC[C@@H](O)COCc3ccco3)[C@H]3O[C@H]3[C@@H](O)[C@@H]12 | -0.45 (inactive) | 0.108 | -0.181 | -0.786 (inactive) |
| COc1cccc([C@H]2Oc3ccc(OC)cc3C(=NOC(C)CN3CCCCc4nc(C)c(C)cc43)[C@@H]2O)c1 (stereo not given in full) | 1.06 (inactive) | 0.195 | 0.25 | -4.68 (inactive) |
| CC(C)(C)N1C(=O)[C@H]2[C@H]3[C@H](O)[C@H](O)CC(=NO[C@@H]4O[C@H](CO)[C@@H](O)[C@H](O)[C@H]4O)[C@H]3CC[C@H]2C1=O | 0.0127 (inactive) | 0.271 | -1.62 | -4.08 (inactive) |
| COC(=O)CC=C[C@@H](C)[C@@H](C=NOCC[C@@H]1C=C[C@H](OC(C)=O)[C@@H](COC(C)=O)O1)OC | -0.198 (inactive) | 0.239 | 1.13 | -1.14 (inactive) |
| C#CCCCON=C1C[C@@H](O)[C@@H](O)[C@@H]2[C@@H]3C(=O)N(c4ccc(F)cc4F)C(=O)[C@@H]3CC[C@@H]12 | 0.76 (inactive) | 0.0996 | -0.217 | -3.13 (inactive) |
